Test results from the supplement of paper PMC5919970.
Structures can show the parent of a compound that is named as a salt. In all, about 2,000 compounds were measured (“fractional viability relative to vehicle”: median about 0.92, lowest 2% from about 0.11 on). The entries come from a sample that favours the lowest values as a whole.

Tested on: TYKNU
Assay: fractional viability relative to vehicle; TYKNU is a high-grade serous ovarian cancer line; higher = less growth inhibition
Details: 72 h, genotype: OPA1 knockout (sgOPA1 #2)
How it was run: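 Drug treatment lasted 72 h, with cells grown at 37 °C in 5% CO2 in RPMI 1640 supplemented with 10% FBS. Beforehand, TYKNU control cells or their lentiCRISPRv2 knockout derivatives had been seeded at 500 cells per well into drug-stamped 384-well plates carrying a ~2100-compound library at 2 or 10 μM, in duplicate. Viability came from Cell Titer Glo luminescence, with averaged duplicate treatment wells normalised to duplicate control wells in the same plate position.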

Row | SMILES | fractional viability (2uM) | fractional viability (10uM)
1 | c1ccc(Cn2c(-c3ccc(OC[C@H](C4CCNCC4)n4c(-c5ccccc5)nc5ccccc54)cc3)nc3ccccc32)cc1 [Deltarasin] | 1.14 | 0.0644
2 | CC(C)C[C@H](NC(=O)CNC(=O)c1cc(Cl)ccc1Cl)B1OC(=O)C(CC(=O)O)(CC(=O)O)O1 | 0.335 | 0.299
3 | C=CC(=O)N1C/C(=C\c2ccc([N+](=O)[O-])cc2)C(=O)/C(=C/c2ccc([N+](=O)[O-])cc2)C1 | 0.0989 | 0.111
4 | c1ccc2c(CCNc3ccc(Nc4ccncc4)cc3)c[nH]c2c1 | 0.485 | 0.15
5 | c1nc2c(NC3CCCCC3)nc(Nc3ccc(N4CCOCC4)cc3)nc2[nH]1 [Reversine] | 0.571 | 0.342
6 | Cc1ccc(C(=O)Nc2ccc(CN3CCN(C)CC3)c(C(F)(F)F)c2)cc1C#Cc1cnc2[nH]ncc2c1 | 0.589 | 0.115
7 | CN(C)CCNC(=O)c1cccn2c(=O)c3cc4ccccc4cc3nc12 | 0.61 | 0.294
8 | O=[N+]([O-])c1cn2c(n1)OC[C@@H](OCc1ccc(OC(F)(F)F)cc1)C2 | 1.15 | 1.66
9 | CC(=O)[C@]1(O)Cc2c(O)c3c(c(O)c2[C@@H](O[C@H]2C[C@H](N)[C@H](O)[C@H](C)O2)C1)C(=O)c1ccccc1C3=O [Idarubicin HCl] | 0.56 | 0.0586
10 | CN1CCN(C2CCN(C(=O)Nc3cc(Oc4ccc(NC(=O)C5(C(=O)Nc6ccc(F)cc6)CC5)c(F)c4)ccn3)CC2)CC1 [Golvatinib (E7050)] | 0.92 | 0.485
11 | CCCCCCCCc1ccc(CCC(N)(CO)CO)cc1 [Fingolimod (FTY720) HCl] | 1.08 | 0.0752
12 | Cc1coc2c1C(=O)C(=O)c1c-2ccc2c1CCCC2(C)C [Tanshinone IIA] | 0.599 | 0.327
13 | CNC(=O)[C@@H](NC(=O)[C@H](CC(C)C)[C@H](O)C(=O)NO)C(C)(C)C [Marimastat(BB-2516)] | 0.952 | 0.73
14 | COCCOc1nc(-c2ccc(Cl)c(Cl)c2)n(-c2ccc(NC(=O)CCl)cc2)n1 [MI-2 (MALT1 inhibitor)] | 1 | 0.952
15 | CC(=O)O/N=C1\C(=O)N(Cc2cc(Cl)ccc2Cl)c2ccc(Cl)cc21 | 1.06 | 0.985
16 | CC(C)(C)OC(=O)Nc1ccc(-c2cc(C(=O)NCCCCCCC(=O)NO)no2)cc1 | 0.367 | 0.171
17 | CC(C)n1cnc2c(NCCc3ccc(O)cc3)nc(-c3csc4ccccc34)nc21 [StemRegenin 1 (SR1)] | 1.1 | 0.769
18 | OCCn1cc(-c2cnc3nnn(Cc4ccc5ncccc5c4)c3n2)cn1 | 1.09 | 1.14

Row | SMILES | fractional viability (2uM) | fractional viability (10uM)
19 | CNCc1ccc(-c2cc(-c3nc(-c4ccc(S(=O)(=O)C(C)C)cc4)cnc3N)on2)cc1 | 0.792 | 0.849
20 | Cc1cc(C)c(CNC(=O)c2cc(-c3ccc(N4CCN(C)CC4)nc3)cc3c2c(C)cn3C(C)C)c(=O)[nH]1 | 0.878 | 0.945
21 | Oc1ccc(-c2nc(-c3ccc(F)cc3)c(-c3ccncc3)[nH]2)cc1 | 1.48 | 1.09
22 | OCCOc1ccc(/C(=C(/CCCl)c2ccccc2)c2ccccc2)cc1 [Ospemifene] | 0.854 | 0.735
23 | CNc1cc(-c2cccc(Cl)c2Cl)nc(N)n1 | 0.476 | 0.368
24 | CN(NC(=O)CC(=O)NN(C)C(=S)c1ccccc1)C(=S)c1ccccc1 [Elesclomol (STA-4783)] | 0.0864 | 0.107
25 | CC(=O)c1cc([N+](=O)[O-])c(Sc2ccc(F)cc2F)s1 | 0.985 | 0.596
26 | O=C(CSc1nc2c(c(=O)n1-c1ccccc1)SCC2)Nc1ccc(-c2ccccc2)cn1 | 1.09 | 0.948
27 | CO[C@@H](C(=O)N1Cc2[nH]nc(NC(=O)c3ccc(N4CCN(C)CC4)cc3)c2C1)c1ccccc1 | 0.964 | 0.815
28 | Cc1ccc([N+](=O)[O-])cc1S(=O)(=O)N(C)/N=C/c1cnc2ccc(Br)cn12 | 0.428 | 0.422
29 | Clc1ccc(C(Cn2ccnc2)OCc2ccc(Sc3ccccc3)cc2)c(Cl)c1 (stereo not given) [Fenticonazole Nitrate] | 0.933 | 0.911
30 | C=CC(=O)Nc1ccc2ncnc(Nc3ccc(OCc4cccc(F)c4)c(Cl)c3)c2c1 | 0.742 | 0.0667
31 | Cc1cc([N+](=O)[O-])ccc1NS(=O)(=O)c1cc(Cl)ccc1Cl | 0.656 | 0.476
32 | O=C(O)c1ccccc1 [Benzoic Acid] | 0.885 | 0.957
33 | CNC(=O)c1ccccc1Nc1nc(Nc2ccc(N3CCOCC3)cc2OC)ncc1Cl | 0.987 | 0.532
34 | Cc1c(CN2CCN(C(=O)[C@H](C)O)CC2)sc2c(N3CCOCC3)nc(-c3cnc(N)nc3)nc12 | 0.392 | 0.376
35 | O=C(O)CCCCC(CCSCc1ccccc1)SCc1ccccc1 (stereo not given) | 1.23 | 0.919
